In the library only some 4.7% were active in any assay of this set; here they are far more common.
D1 PAM: potentiators of human D1 dopamine receptor | 360,000 tested, 0.036% active | AID 504651 | HEK293 TREx D1 cells, calcium flux, dopamine EC20 potentiation | potentiation, % at 10 µM; in the data active = potentiation above about 30%
TRHR ag: TRH receptor (human) agonism. TRHR cells, calcium flux fluo-8, FDSS agonist mode. 360,000 tested, 0.18% active. P34981. activation, % at 2 µM
Target sequence (P34981 whole entry, looked up): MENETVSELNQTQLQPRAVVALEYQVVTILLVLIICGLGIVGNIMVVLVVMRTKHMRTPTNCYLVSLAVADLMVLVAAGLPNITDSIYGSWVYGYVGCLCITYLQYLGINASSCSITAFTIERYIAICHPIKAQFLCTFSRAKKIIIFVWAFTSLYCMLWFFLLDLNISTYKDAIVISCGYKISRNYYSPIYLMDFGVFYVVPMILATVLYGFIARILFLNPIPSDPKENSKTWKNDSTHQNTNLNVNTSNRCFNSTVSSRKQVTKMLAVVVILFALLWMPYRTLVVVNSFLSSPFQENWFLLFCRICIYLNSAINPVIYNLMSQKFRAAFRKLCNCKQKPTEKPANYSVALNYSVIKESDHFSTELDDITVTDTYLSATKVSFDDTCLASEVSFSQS
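TRHR-expressing cells loaded with fluo-8 calcium dye; 23 nL library compound pin-transferred, kinetic FDSS fluorescence (Ex 480/Em 530) recorded about 180 s for agonist-induced calcium release, before a 10 nM TRH EC20 addition for potentiator mode.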
TRHR PAM: allosteric enhancers of human TRH receptor; enhancement, % at 2 µM; TRHR cells, fluo-8 calcium fluorescence, EC20 TRH enhancement; AID 493056; P34981; 360,000 tested, 0.66% active; in the data active = enhancement above about 30%
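Enhancer read-out: after compound pinning and an initial kinetic agonist-mode read, an EC20 of TRH (10 nM final) was injected and fluo-8 calcium signal (Ex 480/Em 530) followed at 1 s/cycle for 100 cycles in TRHR-expressing cells.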
D1 ag: activates the human D1 dopamine receptor; P21728; HEK293 T-REx D1 cells, calcium flux, agonist mode; activation, % at 2 µM; 360,000 tested, 1% active; AID 504660
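Inducible HEK293 T-REx D1 cells, force-coupled to calcium signalling, were plated at 4000 cells/well with tetracycline and held overnight at 30 C. After no-wash calcium dye loading, compound-evoked calcium rise over 180 s flagged agonists.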
D1 antagonist: blocks dopamine activation of the human D1 receptor; P21728; HEK293 TREx D1 cells, calcium flux, dopamine EC80; stronger effect = lower value; activity change, negative = inhibition, % at 10 µM; 360,000 tested, 3.2% active; in the data active = activity change below about -30%
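Using tetracycline-induced force-coupled D1 Hek293 cells and a calcium dye, signals were followed for 180 s after compound, then for 180 s after EC80 dopamine, to detect inhibitors.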
Large screens that a line does not name were inactive. Rule as the data show it, unless noted: active = activation above about 30%; inactive = the rest.

COc1ccc(S(=O)(=O)N(C)c2ccc(C(=O)Nc3cccnc3)cc2)cc1	D1 antagonist -33
O=C(NC1CCCc2c1cnn2-c1ccccc1F)c1ccccn1 (stereo not drawn)	D1 antagonist -38
COc1ccc2cc(CN(C(=O)Nc3ccccc3OC)C3CCCC3)c(=O)[nH]c2c1	D1 antagonist -33
O=C(/C=C/c1ccccc1[N+](=O)[O-])NCCc1ccc(F)cc1	none
Cc1cc2nc(-c3ccc(OCc4ccc(F)cc4)cc3)cc(C(F)(F)F)n2n1	none
Clc1ccccc1-c1ccc2ncnc(NCc3cccs3)c2c1	D1 antagonist -41.8
O=C(CCCN1CCC(O)(c2cccc(C(F)(F)F)c2)CC1)c1ccc(F)cc1	D1 ag 61
Cc1ccc(Cl)c(OCCN2CCc3ccccc3C2)c1	D1 antagonist -39.7
CCn1c(SCC(=O)c2[nH]c(C)c(C(C)=O)c2C)nnc1-c1ccccc1	D1 antagonist -35
O=C(NCC(c1ccc2c(c1)OCO2)N1CCN(c2ccccc2F)CC1)c1ccccc1F (stereo not drawn)	none
COC(=O)Cc1c(C)c2ccc(OCC(=O)N(C)C)cc2oc1=O	TRHR PAM 30.4
O=C(CSc1nc(C2CCCCC2)nc2ccccc12)NCc1ccc2c(c1)OCO2	D1 antagonist -46.2
O=[N+]([O-])c1ccc(CN2CCN(c3ccc([N+](=O)[O-])cc3)CC2)cc1	none
O=C(O)Cn1c(SCCOc2ccccc2)nc2ccccc21	none
O=C1C2C(C(=O)N1/N=C/c1cc(Br)cc([N+](=O)[O-])c1O)C1C=CC2C12CC2 (stereo not drawn)	D1 antagonist -30.9
CN1CCN(C(=O)CCCOc2ccc(Cl)cc2Cl)CC1	none
CC(C)N1CN=C(Nc2nc3ccccc3o2)NC1	TRHR PAM 31
COc1ccc(C[C@H]2CN3C(=NC[C@@H]3C(C)C)N2CCNC(=O)c2ccc(C)c(Br)c2)cc1	D1 ag 30.4
COc1ccc(CCn2c(=N)c(C(=O)NC3CCCC3)cc3c(=O)n4ccccc4nc32)cc1	D1 antagonist -32
COc1ccc(-c2nc3n(n2)C(c2ccc(OC)cc2)C(C(=O)Nc2cccnc2)=C(C)N3)cc1 (stereo not drawn)	none
Cc1c(CN2CCN(CC(C)C)C(CCO)C2)[nH]c2ccc(Cl)cc12 (stereo not drawn)	none
COc1cc(NS(=O)(=O)c2c(C(=O)N3CCCCC3)c(C)n(C)c2C)cc(OC)c1OC	none
Cn1cc(CN2CCN(CC(C)(C)C)C(CCO)C2)c2ccccc21 (stereo not drawn)	none
CCOc1ccc(CN(C(=O)c2cccs2)C2CCS(=O)(=O)C2)cc1 (stereo not drawn)	D1 antagonist -43
O=S(=O)(O)C1CCNCC1	D1 antagonist -49
CC(C)c1ccc(CNC(=O)CCc2ccccc2)cc1	none
Cc1ccc(S(=O)(=O)N2CCC(c3nnc(-c4cccc(C)c4)o3)CC2)cc1	none
CCc1cc2c(cc3c(=O)n(CC(=O)NC(C)C)nc(CC)n32)s1	none
Cn1c(=O)c2c(nc(SCC(=O)Nc3ccccc3F)n2Cc2ccc(Cl)cc2)n(C)c1=O	none
COc1ccc(NC(=O)c2cc3ccccc3o2)cn1	TRHR PAM 41
Cc1cccc(N2C(=O)C(O)=C(C(=O)c3cccs3)C2c2ccc(C(C)C)cc2)n1 (stereo not drawn)	none
Cc1ccccc1CSc1nc2c(sc3ccccc32)c(=O)n1CCCC(=O)NCCCOC(C)C	D1 antagonist -40.2
Cc1cc(C)c(S(=O)(=O)NCc2ccc3c(c2)OCO3)c(C)c1	D1 antagonist -36
CCN(CC)CC1C(=O)N(c2ccc(OC)cc2)C1c1ccccc1 (stereo not drawn)	D1 antagonist -39
CCN(Cc1nc2ccccc2c(=O)[nH]1)C(=O)c1ccc(C)c(NC(=O)c2ccco2)c1	none
CCOc1ccc(-c2cc3c(=O)n(Cc4nc(-c5ccc(OC)cc5OC)oc4C)ccn3n2)cc1Cl	none
COc1ccccc1N1CCN(C(=O)c2cc3c(=O)n(C)c4ccccc4c3s2)CC1	D1 antagonist -53
CCCCC(=O)Nc1c(C(=O)N2CCN(c3ccccc3)CC2)oc2ccccc12	D1 antagonist -48.1
COc1ccc(-c2nc(C#N)c(N3CCC(C(N)=O)CC3)o2)cc1	none
Cc1ccc2c(c1)C1(C)C(C(C)(C)N2C=O)C1(Cl)Cl (stereo not drawn)	none
CCc1ccc(NC(=O)N2CC=C(c3c[nH]c4ccccc34)CC2)cc1	none
O=C(N/N=C/c1ccc(O)cc1)c1ccc(COc2cc(Cl)ccc2Cl)o1	D1 ag 43
OC(CNCc1ccncc1)c1ccccc1 (stereo not drawn)	none
Cc1cccc(N2CCN(C(=O)C3CCN(C(=O)c4cc5sccc5n4C)CC3)CC2C)c1 (stereo not drawn)	none
Cc1cccc(N2CCN(C(=O)CCN3C(=O)C4C5C=CC(C5)C4C3=O)CC2C)c1 (stereo not drawn)	none
CN(C(=O)c1cc2c(s1)-c1ccc(Cl)cc1SC2)c1cccc(C(F)(F)F)c1	none
Cc1ccc(NC(=O)Cn2nnc3ccccc3c2=O)cc1	none
COc1ccc(COC(=O)C2CC(=O)N(Cc3ccc(C)cc3)C2)cc1 (stereo not drawn)	none
CCOc1ccc2c(c1)c(=O)c(S(=O)(=O)c1ccc(CC)cc1)cn2Cc1cccc(Cl)c1	none
N#Cc1cccc(NC(=O)Nc2cccs2)c1	D1 ag 42.0, D1 antagonist -53.3
O=C1C(c2ccccc2)=[N+]([O-])c2ccccc21	none
COc1ccc(NC(=O)NNC(=O)COc2ccc3ccccc3c2)cc1OC	D1 antagonist -48.7
CCN1CCC(N(Cc2ccc(F)cc2)C(=O)Nc2cccc(C(F)(F)F)c2)CC1	D1 ag 100.2
CC(=O)c1cccc(N=Nc2c(-c3ccccc3)[nH]n(-c3ccccc3)c2=O)c1	D1 antagonist -31
CCN1CCN(c2ccc(NC(=O)c3cccc(F)c3)cc2Cl)CC1	D1 antagonist -36
CC(=O)N1CCN(c2ccc(NC(=O)c3ccc(N4CCCC4)c([N+](=O)[O-])c3)cc2Cl)CC1	none
Cc1cc(=O)n(Cc2cccc(Br)c2)c2c1c(C)nn2-c1ccccc1	D1 antagonist -79
O=C(COc1ccccc1[N+](=O)[O-])N(Cc1ccco1)c1ccccn1	none
CN(C)CCCOc1nn(Cc2ccccc2)c2ccccc12	D1 antagonist -30.6
O=C(CSc1nnc2sc3ccccc3n12)N1CCN(c2ccccc2)CC1	D1 antagonist -59
Cc1c(C)c2cc3c(c(C)c2oc1=O)OCN(CCc1ccc(F)cc1)C3	none
O=C(/C=C/c1ccc2c(c1)OCO2)NCCSCc1c(Cl)cccc1Cl	D1 ag 42.2, D1 antagonist -32.1
CC(C)CN(CC(C)C)CC(O)Cn1cc(/C=C/C(=O)c2ccccc2)c2ccccc21 (stereo not drawn)	none
CCOC(=O)c1c(NC(=O)c2nc(S(C)(=O)=O)ncc2Cl)sc(C(C)=O)c1C	D1 antagonist -31.2
CC1CCN(C(=O)c2cc3c(=O)n(C)c4ccccc4c3s2)CC1	D1 antagonist -31
COc1ccccc1-c1noc(-c2ccc(NCCc3ccccc3)c([N+](=O)[O-])c2)n1	none
CSc1ccc(C2c3c(oc4cc(C)cc(C)c4c3=O)C(=O)N2Cc2ccco2)cc1 (stereo not drawn)	none

Compound activity from PubChem BioAssay.
